Targets with a hit are over-represented here; the source holds about 7,900 in all. About 0.6% of all pairs of compound and target were hits.
Experiments:
Experiment in all cases: log2 fold change, soluble protein after heating vs DMSO (PISA); higher = thermal stabilisation; K562 cells, 10 uM, 30 min; active = over 0.2 and 3.5 SD of the protein, either way, in both replicates (recomputed)
crizotinib = compound: C[C@@H](Oc1cc(-c2cnn(C3CCNCC3)c2)cnc1N)c1c(Cl)ccc(F)c1Cl [crizotinib]
Summary of the method: (§1)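 Aliquots of K562 cells (2×10^6 cells/mL) treated with 10 μM compound for 30 min were heated for 3 min over 48°C-58°C. After pooling and extraction in PBS with 0.5% NP-40 at 4°C, soluble protein from a 21,000xg, 90 min spin was quantified by TMTpro 16plex LC-MS/MS with channel sums equalised. Thermal stability is expressed against control samples, from duplicates, as a log2 fold change.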

[1] = compound: C[C@@H]1COCCN1C2=NC(=NC(=C2)C3(CC3)S(=O)(=O)C)C4=C5C=CNC5=CC=C4
Summary of the method: as §1

[2] = compound: C[C@H](C1=CC=C(C=C1)C(=O)NC2=C3C=CNC3=NC=C2)N
Summary of the method: as §1

duvelisib = compound: C[C@H](Nc1ncnc2nc[nH]c12)c1cc2cccc(Cl)c2c(=O)n1-c1ccccc1 [duvelisib]
Summary of the method: as §1

gandotinib = compound: Cc1cc(Nc2cc(CN3CCOCC3)c3nc(C)c(Cc4ccc(Cl)cc4F)n3n2)n[nH]1 [gandotinib]
Summary of the method: as §1

tozasertib = compound: Cc1cc(Nc2cc(N3CCN(C)CC3)nc(Sc3ccc(NC(=O)C4CC4)cc3)n2)n[nH]1 [tozasertib]
Summary of the method: as §1

[3] = compound: Cc1cc(SCc2sc(-c3ccc(C(F)(F)F)cc3)nc2C)ccc1OCC(=O)O
Summary of the method: as §1

doramapimod = compound: Cc1ccc(-n2nc(C(C)(C)C)cc2NC(=O)Nc2ccc(OCCN3CCOCC3)c3ccccc23)cc1 [doramapimod]
Summary of the method: as §1

ispinesib = compound: Cc1ccc(C(=O)N(CCCN)[C@@H](c2nc3cc(Cl)ccc3c(=O)n2Cc2ccccc2)C(C)C)cc1 [ispinesib]
Summary of the method: as §1

bafetinib = compound: Cc1ccc(NC(=O)c2ccc(CN3CC[C@H](N(C)C)C3)c(C(F)(F)F)c2)cc1Nc1nccc(-c2cncnc2)n1 [bafetinib]
Summary of the method: as §1

[4] = compound: Cc1cccc(CC(=O)N2CCc3c2ccc(-c2cn(C)c4ncnc(N)c24)c3F)n1
Summary of the method: as §1

nilotinib = compound: Cc1cn(-c2cc(NC(=O)c3ccc(C)c(Nc4nccc(-c5cccnc5)n4)c3)cc(C(F)(F)F)c2)cn1 [nilotinib]
Summary of the method: as §1

[5] = compound: Cc1nc(Nc2n[nH]c3c2CN(C(=O)N[C@H](CN(C)C)c2ccccc2)C3(C)C)c2sccc2n1
Summary of the method: as §1

dasatinib = compound: Cc1nc(Nc2ncc(C(=O)Nc3c(C)cccc3Cl)s2)cc(N2CCN(CCO)CC2)n1 [dasatinib]
Summary of the method: as §1

[6] = compound: Cc1ncc(-c2ccnc(Nc3ccc(S(C)(=O)=O)cc3)n2)n1C(C)C
Summary of the method: as §1

[7] = compound: Cn1cc(-c2ccc3c(c2)CCN3C(=O)Cc2cccc(C(F)(F)F)c2)c2c(N)ncnc21
Summary of the method: as §1

[8] = compound: Cn1cc(-c2ccc3nnc(C(F)(F)c4ccc5ncccc5c4)n3n2)cn1
Summary of the method: as §1

tipifarnib = compound: Cn1cncc1[C@@](N)(c1ccc(Cl)cc1)c1ccc2c(c1)c(-c1cccc(Cl)c1)cc(=O)n2C [tipifarnib]
Summary of the method: as §1

mubritinib = compound: FC(F)(F)c1ccc(/C=C/c2nc(COc3ccc(CCCCn4ccnn4)cc3)co2)cc1 [mubritinib]
Summary of the method: as §1

[9] = compound: CS(=O)(=O)c1ccc(-c2cnc(N)c(C(=O)Nc3ccccc3)n2)cc1
Summary of the method: as §1

Measured: log2 fold change

ABHD11 (UniProt Q8NFV4)
Chain of UniProt Q8NFV4 (Q8NFV4 whole entry, looked up): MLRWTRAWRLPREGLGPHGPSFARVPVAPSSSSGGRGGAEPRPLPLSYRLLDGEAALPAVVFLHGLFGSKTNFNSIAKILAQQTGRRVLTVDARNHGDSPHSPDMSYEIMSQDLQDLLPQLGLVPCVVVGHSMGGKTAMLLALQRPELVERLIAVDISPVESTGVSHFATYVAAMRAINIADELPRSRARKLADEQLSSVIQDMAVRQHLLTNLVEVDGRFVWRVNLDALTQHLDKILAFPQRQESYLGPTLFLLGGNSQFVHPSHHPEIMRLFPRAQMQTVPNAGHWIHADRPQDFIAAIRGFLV
active: [1] 0.309 | gandotinib 0.389
inactive: crizotinib 0.149 | [2] 0.057 | duvelisib 0.144 | tozasertib -0.039 | [3] -0.003 | doramapimod 0.028 | ispinesib 0.029 | bafetinib 0.011 | [4] 0.175 | nilotinib 0.003 | [5] -0.006 | dasatinib 0.073 | [6] 0.083 | [7] 0.024 | [8] 0.025 | tipifarnib 0.174 | mubritinib -0.235

ATXN3 isoform 1 (UniProt P54252)
inactive: crizotinib -0.028 | [2] 0.076 | gandotinib -0.028 | tozasertib -0.163 | doramapimod 0.087 | ispinesib -0.043 | bafetinib 0.03 | [4] 0.021 | nilotinib -0.038 | [5] -0.11 | [6] -0.021 | [7] 0.001 | [8] 0.033 | tipifarnib 0.026 | mubritinib 0.018

ANGEL1 (UniProt Q9UNK9)
inactive: crizotinib -0.058 | tozasertib -0.077 | doramapimod -0.028 | ispinesib 0.27 | bafetinib 0.015 | [8] -0.063

ADD1 isoform 4 (UniProt P35611)
Chain of UniProt P35611 (P35611 whole entry, looked up): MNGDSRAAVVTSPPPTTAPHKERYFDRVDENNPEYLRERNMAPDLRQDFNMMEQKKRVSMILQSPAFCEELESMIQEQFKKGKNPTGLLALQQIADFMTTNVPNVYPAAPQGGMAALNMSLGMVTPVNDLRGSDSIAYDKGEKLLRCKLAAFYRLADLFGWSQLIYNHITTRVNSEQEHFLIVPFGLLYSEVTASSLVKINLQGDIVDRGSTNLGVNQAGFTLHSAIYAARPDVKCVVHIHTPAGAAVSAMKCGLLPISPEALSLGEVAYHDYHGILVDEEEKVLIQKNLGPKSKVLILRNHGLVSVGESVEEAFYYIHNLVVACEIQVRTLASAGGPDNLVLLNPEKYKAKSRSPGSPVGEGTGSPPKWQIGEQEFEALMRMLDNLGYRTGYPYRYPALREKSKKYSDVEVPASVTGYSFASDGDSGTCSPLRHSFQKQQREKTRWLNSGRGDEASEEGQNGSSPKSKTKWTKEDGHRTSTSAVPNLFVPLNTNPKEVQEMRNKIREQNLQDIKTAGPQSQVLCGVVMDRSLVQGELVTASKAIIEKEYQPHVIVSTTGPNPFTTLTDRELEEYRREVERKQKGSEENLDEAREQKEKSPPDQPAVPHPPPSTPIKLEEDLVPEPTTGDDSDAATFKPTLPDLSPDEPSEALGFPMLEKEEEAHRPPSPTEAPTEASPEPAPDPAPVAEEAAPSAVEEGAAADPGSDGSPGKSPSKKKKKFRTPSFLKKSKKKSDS
inactive: crizotinib 0.152 | [1] -0.213 | [2] 0.186 | gandotinib -0.153 | doramapimod -0.075 | bafetinib -0.034 | [4] 0.033 | [7] 0.114

ACSL6 isoform 1 (UniProt Q9UKU0)
inactive: [9] -0.055 | [1] 0.164 | duvelisib -0.068 | gandotinib -0.145 | tozasertib -0.052 | [3] 0.157 | ispinesib -0.198 | bafetinib 0.147 | [4] 0.057 | nilotinib -0.066 | [5] -0.066 | dasatinib 0.036 | [6] -0.025 | [8] 0.014 | mubritinib 0.015

AIF1 (UniProt P55008)
Chain of UniProt P55008 (P55008 whole entry, looked up): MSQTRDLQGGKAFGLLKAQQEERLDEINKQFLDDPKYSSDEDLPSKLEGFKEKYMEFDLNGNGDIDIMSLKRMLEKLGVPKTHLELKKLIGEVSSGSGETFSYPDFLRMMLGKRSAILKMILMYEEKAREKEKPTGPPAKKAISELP
inactive: [9] 0.008 | [1] 0.11 | ispinesib -0.317 | bafetinib 0.035 | [8] 0.153 | tipifarnib 0.051

BAIAP2 isoform 4 (UniProt Q9UQB8)
Chain of UniProt Q9UQB8 (Q9UQB8 whole entry, looked up): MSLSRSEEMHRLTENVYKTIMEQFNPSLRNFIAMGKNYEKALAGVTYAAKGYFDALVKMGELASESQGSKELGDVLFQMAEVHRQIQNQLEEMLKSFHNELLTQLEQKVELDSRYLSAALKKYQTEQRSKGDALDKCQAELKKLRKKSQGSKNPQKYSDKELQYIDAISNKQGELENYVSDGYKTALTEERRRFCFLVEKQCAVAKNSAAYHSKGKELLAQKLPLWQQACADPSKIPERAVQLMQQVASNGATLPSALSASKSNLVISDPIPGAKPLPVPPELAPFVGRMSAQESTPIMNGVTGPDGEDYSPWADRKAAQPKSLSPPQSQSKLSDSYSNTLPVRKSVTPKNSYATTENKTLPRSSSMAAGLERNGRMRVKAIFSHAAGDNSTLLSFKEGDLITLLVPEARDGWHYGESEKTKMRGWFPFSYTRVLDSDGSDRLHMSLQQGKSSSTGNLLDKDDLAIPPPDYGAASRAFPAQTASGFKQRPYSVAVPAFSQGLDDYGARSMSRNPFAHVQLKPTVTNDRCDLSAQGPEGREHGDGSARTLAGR
inactive: [9] -0.112 | [2] 0.29 | tozasertib 0.042 | [7] -0.018

ALDH9A1 (UniProt P49189)
Chain of UniProt P49189 (P49189 whole entry, looked up): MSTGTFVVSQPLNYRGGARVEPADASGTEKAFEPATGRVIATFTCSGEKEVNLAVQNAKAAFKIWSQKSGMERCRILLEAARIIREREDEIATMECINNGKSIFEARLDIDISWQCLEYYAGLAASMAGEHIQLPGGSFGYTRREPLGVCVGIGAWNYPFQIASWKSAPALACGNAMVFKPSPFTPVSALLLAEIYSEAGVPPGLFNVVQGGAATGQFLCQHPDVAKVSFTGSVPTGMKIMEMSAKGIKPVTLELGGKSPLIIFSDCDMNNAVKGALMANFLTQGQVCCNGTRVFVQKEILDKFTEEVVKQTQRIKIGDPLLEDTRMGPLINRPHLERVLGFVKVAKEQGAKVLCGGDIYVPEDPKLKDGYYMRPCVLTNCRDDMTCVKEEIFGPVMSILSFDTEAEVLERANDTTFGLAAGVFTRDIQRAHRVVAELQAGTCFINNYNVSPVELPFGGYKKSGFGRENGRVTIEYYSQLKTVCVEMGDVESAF
inactive: [9] 0.084 | [1] 0.061 | [2] -0.116 | duvelisib 0.002 | tozasertib -0.052 | [3] 0.045 | ispinesib -0.243 | bafetinib 0.023 | [4] 0.071 | nilotinib -0.08 | [5] -0.046 | dasatinib -0.105 | [6] 0.019 | [7] 0.047 | [8] 0.044 | tipifarnib 0.099 | mubritinib -0.015
active: gandotinib 0.356

AZI2 (UniProt Q9H6S1)
inactive: [9] 0.074 | tozasertib 0.329 | ispinesib -0.019 | bafetinib -0.049 | nilotinib 0.179 | [5] 0.481 | [6] 0.099 | [8] 0.105

AURKA (UniProt O14965)
active: gandotinib 1.01 | [5] 0.699
inactive: [9] 0.198 | [1] -0.251 | [2] 0.066 | duvelisib -0.058 | [3] -0.013 | doramapimod 0.051 | ispinesib -0.107 | bafetinib 0.103 | [4] -0.113 | nilotinib -0.001 | dasatinib 0.365 | [6] 0.47 | [7] 0.073 | [8] -0.016 | tipifarnib -0.054 | mubritinib -0.078

ALDH2 isoform 2 (UniProt P05091)
inactive: [9] 0.209 | [1] 0.244 | gandotinib -0.027 | tozasertib -0.224 | ispinesib -0.214 | bafetinib -0.029 | [4] -0.124 | [8] 0.244 | tipifarnib 0.015

ARRDC1 (UniProt Q8N5I2)
inactive: [9] 0.015 | [1] -0.097 | [2] 0.205 | duvelisib -0.263 | gandotinib 0.1 | tozasertib -0.075 | [3] -0.071 | ispinesib -0.082 | bafetinib 0.014 | [4] -0.035 | nilotinib -0.045 | [5] 0.065 | dasatinib -0.073 | [6] 0.079 | [7] 0 | [8] -0.087 | tipifarnib 0.011 | mubritinib -0.112

ACVR1 (UniProt Q04771)
active: [2] 0.642
inactive: [9] 0.38 | [1] 0.04 | duvelisib 0.074 | gandotinib 0.109 | tozasertib 0.014 | [3] -0.061 | [4] -0.068 | dasatinib 0.041 | [7] 0.029 | tipifarnib -0.006 | mubritinib -0.124

BRD4 (UniProt O60885)
inactive: [9] 0.081 | [1] 0.288 | [2] -0.009 | duvelisib 0.207 | gandotinib -0.034 | tozasertib 0.033 | [3] -0.044 | ispinesib -0.022 | bafetinib 0.067 | [4] 0.054 | nilotinib -0.144 | [5] 0.017 | dasatinib -0.094 | [6] -0.233 | [7] 0.011 | [8] -0.046 | tipifarnib -0.09 | mubritinib 0.032

ATXN7L3 isoform 2 (UniProt Q14CW9)
inactive: [9] 0.001 | crizotinib -0.043 | doramapimod 0.169 | ispinesib -0.007 | bafetinib -0.123 | nilotinib 0.024 | [5] 0.043 | [6] -0.054 | [8] 0.03 | mubritinib 0.086

AKNA (UniProt Q7Z591)
Chain of UniProt Q7Z591 (Q7Z591 whole entry, looked up): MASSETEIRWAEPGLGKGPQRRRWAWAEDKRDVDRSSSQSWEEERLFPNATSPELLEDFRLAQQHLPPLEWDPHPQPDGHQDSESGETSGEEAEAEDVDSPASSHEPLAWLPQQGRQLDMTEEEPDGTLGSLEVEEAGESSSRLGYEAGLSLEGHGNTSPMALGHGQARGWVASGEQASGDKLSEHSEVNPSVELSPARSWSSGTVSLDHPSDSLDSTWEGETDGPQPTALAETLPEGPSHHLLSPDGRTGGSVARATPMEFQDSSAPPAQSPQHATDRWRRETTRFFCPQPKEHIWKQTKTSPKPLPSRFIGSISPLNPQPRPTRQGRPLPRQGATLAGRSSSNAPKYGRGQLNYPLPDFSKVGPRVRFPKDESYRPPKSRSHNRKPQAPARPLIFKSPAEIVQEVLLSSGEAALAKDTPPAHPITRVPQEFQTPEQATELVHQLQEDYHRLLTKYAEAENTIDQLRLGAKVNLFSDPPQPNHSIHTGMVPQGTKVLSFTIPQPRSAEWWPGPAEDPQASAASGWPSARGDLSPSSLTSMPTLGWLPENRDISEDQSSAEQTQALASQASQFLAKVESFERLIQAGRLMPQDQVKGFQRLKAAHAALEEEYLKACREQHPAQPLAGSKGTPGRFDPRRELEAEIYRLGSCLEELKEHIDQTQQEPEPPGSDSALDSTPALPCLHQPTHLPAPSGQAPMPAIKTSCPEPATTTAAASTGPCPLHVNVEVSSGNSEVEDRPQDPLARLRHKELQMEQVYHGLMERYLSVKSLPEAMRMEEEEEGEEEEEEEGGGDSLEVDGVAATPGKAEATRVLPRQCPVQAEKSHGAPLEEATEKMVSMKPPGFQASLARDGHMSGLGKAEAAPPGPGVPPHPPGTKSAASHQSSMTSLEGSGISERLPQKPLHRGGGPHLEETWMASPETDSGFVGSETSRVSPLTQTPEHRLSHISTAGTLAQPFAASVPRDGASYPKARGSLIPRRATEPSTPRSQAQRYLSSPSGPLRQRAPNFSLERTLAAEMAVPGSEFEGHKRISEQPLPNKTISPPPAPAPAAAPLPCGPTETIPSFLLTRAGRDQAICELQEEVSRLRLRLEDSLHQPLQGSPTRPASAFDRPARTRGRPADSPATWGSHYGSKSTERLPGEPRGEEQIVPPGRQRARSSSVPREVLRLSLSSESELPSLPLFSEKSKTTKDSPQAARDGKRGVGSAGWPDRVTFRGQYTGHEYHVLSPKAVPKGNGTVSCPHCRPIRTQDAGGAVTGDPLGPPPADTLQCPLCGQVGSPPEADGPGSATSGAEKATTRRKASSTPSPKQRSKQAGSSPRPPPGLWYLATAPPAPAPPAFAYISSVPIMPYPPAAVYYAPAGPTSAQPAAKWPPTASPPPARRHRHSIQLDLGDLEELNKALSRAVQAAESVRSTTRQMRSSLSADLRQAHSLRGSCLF
inactive: [9] -0.015 | [2] -0.02 | [7] -0.134 | tipifarnib 0.215

BRMS1 (UniProt Q9HCU9)
Chain of UniProt Q9HCU9 (Q9HCU9 whole entry, looked up): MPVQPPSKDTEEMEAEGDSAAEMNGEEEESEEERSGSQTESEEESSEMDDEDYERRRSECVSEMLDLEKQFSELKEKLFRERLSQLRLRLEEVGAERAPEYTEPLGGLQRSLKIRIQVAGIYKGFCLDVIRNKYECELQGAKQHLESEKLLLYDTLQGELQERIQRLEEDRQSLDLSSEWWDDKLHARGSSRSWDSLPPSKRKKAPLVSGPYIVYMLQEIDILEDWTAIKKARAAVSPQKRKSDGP
inactive: [1] -0.034 | duvelisib 0.049 | gandotinib -0.174 | tozasertib -0.094 | [3] -0.046 | [4] 0.029 | dasatinib 0.035 | mubritinib 0.179

ALG14 (UniProt Q96F25)
Chain of UniProt Q96F25 (Q96F25 whole entry, looked up): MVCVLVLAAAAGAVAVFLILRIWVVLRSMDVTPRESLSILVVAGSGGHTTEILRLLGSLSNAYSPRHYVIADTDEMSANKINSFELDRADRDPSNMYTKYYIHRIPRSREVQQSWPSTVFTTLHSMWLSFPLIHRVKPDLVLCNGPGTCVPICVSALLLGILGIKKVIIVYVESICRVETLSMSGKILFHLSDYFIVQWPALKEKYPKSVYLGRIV
active: gandotinib -0.798 | [4] 0.461
inactive: crizotinib -0.034 | [1] -0.117 | [2] -0.042 | duvelisib 0.01 | tozasertib -0.134 | [3] -0.002 | doramapimod -0.038 | ispinesib -0.018 | bafetinib -0.092 | nilotinib 0.061 | [5] 0.026 | dasatinib 0.003 | [6] -0.033 | [7] 0.014 | [8] 0.126 | tipifarnib -0.214 | mubritinib 0.003

BRAF, A0A2R8Y8E0
active: doramapimod -0.757
inactive: crizotinib 0.262 | tozasertib 0.248 | ispinesib -0.223 | nilotinib -0.419 | [5] 0.112 | [6] -0.236 | [8] 0.052 | mubritinib 0.113

AUNIP isoform 2 (UniProt Q9H7T9)
active: tipifarnib -0.844
inactive: [9] 0.117 | [2] -0.007 | duvelisib 0.157 | tozasertib -0.203 | [3] 0.056 | dasatinib -0.284 | [7] -0.006

ARL4A (UniProt P40617)
inactive: bafetinib 0.145 | mubritinib 0.078

ACTBL2 (UniProt Q562R1)
inactive: [9] -0.022 | [1] -0.005 | duvelisib -0.091 | gandotinib -0.828 | [3] -0.299 | ispinesib -0.307 | bafetinib 0.113 | [4] -0.124 | nilotinib 0.579 | [5] -0.067 | dasatinib 0.398 | [6] -0.051 | [8] 0.336 | tipifarnib 0.488 | mubritinib -0.267

ACTR3B (UniProt Q9P1U1)
inactive: crizotinib -0.005 | gandotinib 0.024 | tozasertib -0.02 | doramapimod 0.158 | ispinesib -0.069 | [4] 0.035 | nilotinib 0.036 | [5] -0.082 | [6] -0.001 | [8] -0.051 | tipifarnib 0.129

AUH (UniProt Q13825)
inactive: crizotinib -0.301 | [2] -0.105 | duvelisib -0.036 | gandotinib -0.127 | tozasertib -0.098 | [3] 0.135 | doramapimod 0.071 | ispinesib -0.069 | bafetinib -0.102 | [4] 0.024 | dasatinib 0.145 | [7] -0.072 | [8] 0.007 | tipifarnib -0.011 | mubritinib 0.048

ADD2 isoform 9 (UniProt P35612)
Chain of UniProt P35612 (P35612 whole entry, looked up): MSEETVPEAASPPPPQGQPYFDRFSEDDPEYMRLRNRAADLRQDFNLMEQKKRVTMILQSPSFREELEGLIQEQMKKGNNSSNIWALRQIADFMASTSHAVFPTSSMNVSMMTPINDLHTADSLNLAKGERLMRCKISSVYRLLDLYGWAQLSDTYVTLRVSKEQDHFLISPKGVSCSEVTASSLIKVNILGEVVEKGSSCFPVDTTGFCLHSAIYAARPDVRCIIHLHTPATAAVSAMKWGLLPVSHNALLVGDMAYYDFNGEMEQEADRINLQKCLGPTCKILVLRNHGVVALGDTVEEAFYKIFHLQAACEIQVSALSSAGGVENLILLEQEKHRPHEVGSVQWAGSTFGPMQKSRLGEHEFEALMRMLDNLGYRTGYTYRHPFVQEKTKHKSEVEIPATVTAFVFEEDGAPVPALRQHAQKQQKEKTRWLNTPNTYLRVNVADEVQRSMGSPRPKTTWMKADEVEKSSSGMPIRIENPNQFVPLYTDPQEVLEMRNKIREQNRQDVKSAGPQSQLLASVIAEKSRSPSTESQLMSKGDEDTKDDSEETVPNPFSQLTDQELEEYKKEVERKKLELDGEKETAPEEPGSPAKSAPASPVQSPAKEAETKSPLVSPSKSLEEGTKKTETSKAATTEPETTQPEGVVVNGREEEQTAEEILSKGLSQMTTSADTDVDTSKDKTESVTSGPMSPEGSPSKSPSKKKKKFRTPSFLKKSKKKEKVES
inactive: [9] -0.067 | ispinesib 0.04 | bafetinib 0.021 | [8] -0.002 | tipifarnib 0.149 | mubritinib -0.125
